Test results published in PubChem BioAssay (NCATS).
Inconclusive results are not listed. Where a call stands in place of a potency, no number is given. Activity calls are given as the source filed them. Calls follow the shape of the dose curve; as a rule, active = well fitted inhibition curve with a large enough effect; inconclusive = small, poorly fitted or top-dose-only effect; inactive = flat fitted curve, though single readings scatter.

What follows are molecules tested against Aldehyde dehydrogenase, mitochondrial (Homo sapiens) (UniProt P05091) (assay: qHTS for Inhibitors of the Aldehyde Dehydrogenase Family (ALDH2) Primary screen (AID 2061308; also: nearly all actives have a fitted effect of over 55% in size)). Conditions: ALDH2 enzyme inhibition qHTS, 1536-well; series mostly up to 56 µM.
With `Cc1cnc(-c2ccccc2C(C)O)nc1NCc1ccc(-c2cccnc2)cc1` (stereo not given) the Potency was “inactive”. With `Cc1cc(C)nc(NC(=S)N2CCN(c3ccc(Cl)cc3[N+](=O)[O-])CC2)c1` the Potency was “inactive”. In the case of `NCCCCC(=O)Nc1ccc(Cl)cc1C(=O)c1ccc[nH]1`, the Potency is reported as “inactive”. In the case of `N#Cc1ccc(C[C@@H](NS(=O)(=O)c2ccc(C(=O)O)cc2)C(=O)O)cc1`, the Potency is reported as “inactive”. In the case of `Cc1csc(CNc2ncnc3ccc(-c4cccc(Cl)c4)cc23)c1`, the Potency is reported as “inactive”. `O=C1CCc2cc(S(=O)(=O)Nc3cccc4ccccc34)ccc2N1` was tested, and the Potency was “inactive”. With `CC(Cc1ccccc1)C(=O)Nc1ccc(Cl)cc1C(=O)O` (stereo not given) the Potency was “inactive”. With `Cc1nc(N2CCOCC2)c2nc(-c3ccccc3)n(CCCN3CCOCC3)c2n1` the Potency was “inactive”. `CCCn1c(-c2ccc(F)cc2)nc2c(N3CCN(C)CC3)nc(C)nc21` was tested, and the Potency was “inactive”. In the case of `Cn1c2cc(C#N)sc2c2cnn(Cc3ccc(F)cc3)c(=O)c21`, the Potency is reported as “inactive”. `Cc1cc2c(s1)c1cnn(Cc3ccc4ccccc4c3)c(=O)c1n2C` was tested, and the Potency was “inactive”. With `Cc1ccccc1NS(=O)(=O)c1ccc2c(c1)CCC(=O)N2` the Potency was “inactive”. `Cc1ccc(-c2cc(C(=O)Nc3ncco3)c3ccccc3n2)cc1C` was tested, and the Potency was “inactive”. With `Cc1ccc(-c2ccc(=O)n(CC(=O)NCCc3cnc[nH]3)n2)cc1` the Potency was “inactive”. For `c1cncc(CNc2ncnc3ccc(-c4ccco4)cc23)c1`, the Potency was “inactive”. In the case of `CCn1cnc2c(Nc3ccc(CCC(=O)N=C(N)N)cc3)nc(C#N)nc21`, the Potency is reported as “inactive”. With `O=C(Nc1ncc(Cc2ccc(C(F)(F)F)cc2)s1)c1cnc(-c2ccccc2)s1` the Potency was “inactive”. In the case of `CCN(CC)CCCn1c(-c2ccccc2)nc2c(NCc3ccccc3)nc(C)nc21`, the Potency is reported as “inactive”. For `COc1cc(NC(=O)C(OC(=O)CNC(=O)c2ccccc2)c2ccccc2)cc(OC)c1` (stereo not given), the Potency was “inactive”. `CCCCN(C)C(=O)Cn1nc(-c2ccc(OC)cc2)ccc1=O` was tested, and the Potency was “inactive”. `Fc1cc(Nc2nc(-c3ccncc3)nc3ccccc23)ccc1-c1cccc(OC(F)(F)F)c1` was tested, and the Potency was “inactive”. For `O=C1CCCC2=C1C(c1ccncc1)N=C(Nc1nc3ccccc3o1)N2` (stereo not given), the Potency was “inactive”. `CC(=O)Nc1ccccc1OC1=N[S+](=O)([O-])c2ccccc21` was tested, and the Potency was “inactive”. For `CC(C)c1ccccc1-c1nc(NCc2ccc(-c3cccnc3)cc2)c2ccccc2n1`, the Potency was “inactive”. For `N#Cc1cc(NC(=O)Nc2nnc(-c3ccncc3)s2)ccc1F`, the Potency was “inactive”. `O=[S+]([O-])(c1ccc2c(c1)OCCO2)N1CCN([S+](=O)([O-])c2ccc(F)cc2Br)CC1` was tested, and the Potency was “inactive”. `CC(=O)Nc1cccc(S(=O)(=O)N2CCN(S(=O)(=O)c3ccc4c(c3)OCCO4)CC2)c1` was tested, and the Potency was “inactive”. `COc1ccccc1S(=O)(=O)Nc1ccc2c(c1)CN(C)C(=O)N2` was tested, and the Potency was “inactive”. For `CCCn1ncc(CN2CCCC(C(=O)c3cccc(OC(C)C)c3)C2)c1C` (stereo not given), the Potency was “inactive”. In the case of `Cc1ccc(C[C@H](C(=O)O)N2C(=O)c3ccc(C(=O)O)cc3C2=O)cc1`, the Potency is reported as “inactive”. With `Cc1cc2c(s1)c1cnn(Cc3ccc(C(C)C)cc3)c(=O)c1n2C` the Potency was “inactive”. With `CCCn1c(-c2ccc(F)cc2)nc2c(NCCCN(CC)CC)nc(C)nc21` the Potency was “inactive”. With `O=C(Cc1nnc(-c2cc3ccccc3[nH]2)s1)Nc1cc(C(F)(F)F)ccc1Cl` the Potency was “inactive”. In the case of `CC1=CC(=O)C2C(C)(C)CCC[C@]2(C)[C@H]1CC[C@H](C)CC(=O)O` (stereo not given in full), the Potency is reported as “inactive”. In the case of `CCCCNc1nc(C)nc2c1nc(-c1ccccc1)n2CCCN(C)C`, the Potency is reported as “inactive”. `Cc1cccc(-c2[nH]c(Cc3cccc(C(N)=O)c3)nc2-c2ccc3nccnc3c2)n1` was tested, and the Potency was “inactive”. In the case of `O=C(O)c1c(-c2ccccc2)no[n+]1[O-]`, the Potency is reported as “inactive”. `O=C1CCCC2=C1C(c1[nH]ncc1Cl)NC(=NCCc1cccnc1)N2` (stereo not given) was tested, and the Potency was “inactive”. With `COc1ccc(C2Nc3ccccc3C(=O)N2Cc2ccco2)cc1COc1ccccc1C` (stereo not given) the Potency was “inactive”. In the case of `CCC1=CC2CN(C1)Cc1c([nH]c3ccccc13)[C@@](C(=O)OC)(c1cc3c(cc1OC)N(C)[C@H]1[C@@](O)(C(=O)OC)[C@H](OC(C)=O)[C@]4(CC)C=CCN5CC[C@]31[C@@H]54)C2` (stereo not given in full), the Potency is reported as “inactive”.
